Not all results are given here.
TNAP inh pNP: inhibitors of human tissue-nonspecific alkaline phosphatase | AID 615 | purified TNAP, pNPP hydrolysis, absorbance 405 nm | inhibition, % at 20 µM | 21,000 tested, under 10 active | P05186;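 further: 0% = DMSO only wells and 100% = 1 mM levamisole wells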
TNAP Pi inh: blocks human TNAP phosphate release; 21,000 tested, under 10 active; inhibition, % at 20 µM; P05186; purified TNAP, pNPP, malachite green phosphate absorbance
Starred values were filed as active, the others as inactive.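 How the source made its calls: active means inhibition above 50% at the 20 µM single-dose screen; inactive means the rest.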

Screening COc1cccc(C2NC(=O)NC(C)=C2C(=O)Nc2cccc(C)c2C)c1 (configuration not stated) returned TNAP inh pNP 5 and TNAP Pi inh 3.
Screening O=C(NCc1ccccc1)c1ccc(COCC(F)(F)F)o1 returned TNAP inh pNP 2 and TNAP Pi inh 7.
`COc1ccccc1C1CC(c2ccc(Cl)cc2)Nc2ncnn21` (configuration not stated) gave TNAP inh pNP 1 and TNAP Pi inh 5.
CCCn1c(SCc2cc(=O)[nH]c3ccccc23)nc2c1c(=O)n(C)c(=O)n2C was read as TNAP inh pNP 4 and TNAP Pi inh 12.
CCOc1cccc(C(=O)Nc2ccccc2N2CCN(C(=O)C(C)C)CC2)c1 was read as TNAP inh pNP -8 and TNAP Pi inh -2.
`Cn1c(=O)c2c(nc(SC3C(=O)CC(C)(C)CC3=O)n2C)n(C)c1=O` gave TNAP inh pNP 2 and TNAP Pi inh -19.
N#CCCN(Cc1cccnc1)C(=O)Nc1cccc(Cl)c1 was read as TNAP inh pNP 3 and TNAP Pi inh 6.
Cc1c(NC(=O)C(C)N2CC(C)OC(C)C2)c(=O)n(-c2ccccc2)n1C (configuration not stated) was read as TNAP inh pNP 4 and TNAP Pi inh 7.
CCOc1ccccc1C(=O)N(Cc1cccs1)C1CCS(=O)(=O)C1 (configuration not stated) was read as TNAP inh pNP -7 and TNAP Pi inh -7.
For CCn1c2ccccc2c2nnc(SCC(=O)N3CC(C)OC(C)C3)nc21 (configuration not stated) the results were TNAP inh pNP 3 and TNAP Pi inh -2.
For C=CC[N+](C)(C)CCCNC(=O)/C=N/O the results were TNAP inh pNP 1 and TNAP Pi inh 6.
O=C(CN(Cc1ccc2c(c1)OCO2)C(=O)c1cnsn1)NC1CCCC1 was read as TNAP inh pNP 6 and TNAP Pi inh 8.
Screening COc1ccccc1CCNC(=O)c1ccoc1C returned TNAP inh pNP 0 and TNAP Pi inh 8.
For CC1=C(C(=O)Nc2cccc(C)n2)C(c2ccc3c(c2)OCO3)C2=C(CC(c3ccco3)CC2=O)N1 (configuration not stated) the results were TNAP inh pNP 1 and TNAP Pi inh 8.
For O=C(COc1cc(Cl)ccc1Cl)Nc1nnc(CC(=O)N2CCOCC2)s1 the results were TNAP inh pNP 6 and TNAP Pi inh 8.
`CCN1C(=O)C(O)(C2COC(C)(C)CC2=O)c2cc(Br)ccc21` (configuration not stated) gave TNAP inh pNP 2 and TNAP Pi inh -28.
Screening N#Cc1nc(-c2ccco2)oc1NCCCn1ccnc1 returned TNAP inh pNP 4 and TNAP Pi inh 8.
`O=C(CN1CCN(C2CCCCC2)CC1)NCCC1=CCCCC1` gave TNAP inh pNP 5 and TNAP Pi inh 11.
CCN(CC(=O)NC)S(=O)(=O)c1ccc(Br)cc1 was read as TNAP inh pNP 3 and TNAP Pi inh -6.
`CC1=C(C(=O)Nc2ccccc2C)C(c2cccnc2)n2nc(CCCO)nc2N1` (configuration not stated) gave TNAP inh pNP 3 and TNAP Pi inh 8.
For CCC(=O)N[C@@H]1CC(C(C)(C)NC(=O)CC)CC=C1C (some centres not stated) the results were TNAP inh pNP 4 and TNAP Pi inh 8.
Screening Cc1ccc(-c2csc(N3CCC(NS(=O)(=O)c4ccc5c(c4)OCCO5)CC3)n2)cc1 returned TNAP inh pNP 3 and TNAP Pi inh 12.
Screening CN(C)c1nc(SCCOC(=O)Nc2ccccc2)nc(N(C)C)n1 returned TNAP inh pNP -5 and TNAP Pi inh -1.
Screening CCOc1cc(C(=O)Nc2ccccc2N2CCN(S(C)(=O)=O)CC2)cc(OCC)c1OCC returned TNAP inh pNP -3 and TNAP Pi inh 3.
COC(=O)c1ccc(Cn2cnc3c(sc4nc(N5CCOCC5)c5c(c43)CCCC5)c2=O)o1 was read as TNAP inh pNP 5 and TNAP Pi inh 9.
`Cc1ccc(-c2nnc3n2N=C(c2ccccc2Br)CS3)cc1` gave TNAP inh pNP -1 and TNAP Pi inh 4.
`COc1ccc(CNc2nc3nc(-c4ccccc4)cc(=O)n3[nH]2)cc1OC` gave TNAP inh pNP 5 and TNAP Pi inh -4.
`CCn1c(=O)c2cc(S(=O)(=O)NC3CCCCC3)ccc2n(CC)c1=O` gave TNAP inh pNP 0 and TNAP Pi inh 0.
`CC1(C)Cc2c(sc3nc(SCC#N)n(C4CCCCC4)c(=O)c23)CO1` gave TNAP inh pNP -2 and TNAP Pi inh 0.
For Cc1ccc2c(C)nc(NC3=NCN(CCc4ccccc4)CN3)nc2c1 the results were TNAP inh pNP 4 and TNAP Pi inh 8.
CC(=O)C1=C(O)C(=O)N(c2cccc(C(=O)O)c2)C1c1ccc(F)cc1 (configuration not stated) was read as TNAP inh pNP 1 and TNAP Pi inh 6.
For Cc1ccc(NC(=O)NC(=O)CN2C(=O)NC3(CCc4ccccc43)C2=O)c(C)c1 (configuration not stated) the results were TNAP inh pNP -10 and TNAP Pi inh -4.
For CC1=C(C#N)C(C(F)(F)F)(C(F)(F)F)N=C(c2ccco2)N1 the results were TNAP inh pNP 7 and TNAP Pi inh 18.

Assay outcomes from PubChem BioAssay.
